Assay results reported in PubChem BioAssay (NCI).
The panel holds about 83,000 compounds, 20% with a hit somewhere; the sample as a whole holds those more often.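 Method: cells in 96-well plates; compound added at one concentration; 48 h incubation; percent growth measured; values under 10 scored active.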 The source made the active and inactive calls.

Columns and labels:
Assay in all cases: NCI-60 one-dose screen, 48 h (100 = growth as untreated, 0 = no growth, -100 = all killed)
Details in all cases: 10 µM unless noted
NCI-H226 lung = test system: NCI-H226 lung
NCI-H322M lung = test system: NCI-H322M lung
HOP-62 NSCLC = test system: HOP-62 NSCLC
HOP-92 NSCLC = test system: HOP-92 NSCLC
NCI-H522 lung = test system: NCI-H522 lung
A549/ATCC NSCLC = test system: A549/ATCC NSCLC
786-0 renal = test system: 786-0 renal
COLO 205 colon = test system: COLO 205 colon
DU-145 prostate = test system: DU-145 prostate
K-562 leukemia = test system: K-562 leukemia
MALME-3M melanoma = test system: MALME-3M melanoma
MDA-MB-231 breast = test system: MDA-MB-231 breast
RXF 393 renal = test system: RXF 393 renal
SF-268 CNS = test system: SF-268 CNS
SF-295 CNS = test system: SF-295 CNS
SF-539 CNS = test system: SF-539 CNS
UACC-257 melanoma = test system: UACC-257 melanoma
NCI-H460 lung = test system: NCI-H460 lung
M14 melanoma = test system: M14 melanoma

Measured: growth

Clc1ccc2c(NC3CCC(NC4CCCCC4)CC3)ccnc2c1 (stereo not drawn)
inactive: NCI-H226 lung 79.7% | NCI-H322M lung 109% | HOP-62 NSCLC 61.6% | HOP-92 NSCLC 51.5% | NCI-H522 lung 62.2% | A549/ATCC NSCLC 65.6% | 786-0 renal 59.8% | DU-145 prostate 80.9% | MALME-3M melanoma 34.6% | MDA-MB-231 breast 45.4% | RXF 393 renal 51.2% | SF-268 CNS 84.7% | SF-295 CNS 60.1%
active: COLO 205 colon -71.5% | K-562 leukemia 0.509% | SF-539 CNS 0.613% | UACC-257 melanoma -51.5%

CC12CCC3C4(C)COC(c5ccco5)OC4CCC3(C)C1CC(C1=CCOC1=O)O2 (stereo not drawn)
inactive: NCI-H226 lung 101% | NCI-H322M lung 98.9% | HOP-62 NSCLC 105% | NCI-H460 lung 102% | HOP-92 NSCLC 100% | NCI-H522 lung 109% | A549/ATCC NSCLC 107% | 786-0 renal 93.4% | DU-145 prostate 107% | K-562 leukemia 92.6% | MALME-3M melanoma 98.5% | MDA-MB-231 breast 90.2% | RXF 393 renal 99.3% | SF-268 CNS 98.5% | SF-295 CNS 97.9% | SF-539 CNS 107% | UACC-257 melanoma 110% | M14 melanoma 98.6%

Cc1cc(N/N=C/c2nc(-c3ccccc3)oc2C)c2cc(Cl)ccc2n1
inactive: NCI-H226 lung 81.4% | HOP-62 NSCLC 10.5% | UACC-257 melanoma 106%
active: NCI-H322M lung -54.8% | NCI-H460 lung -78.3% | HOP-92 NSCLC -61.9% | NCI-H522 lung -59.4% | A549/ATCC NSCLC -76.8% | 786-0 renal -83.1% | COLO 205 colon -71.9% | DU-145 prostate -31.3% | K-562 leukemia -29.3% | MALME-3M melanoma -88.9% | MDA-MB-231 breast -95.1% | RXF 393 renal -88.3% | SF-268 CNS -60.3% | SF-295 CNS -85% | SF-539 CNS 8.72% | M14 melanoma -87.4%

O=[N+]([O-])c1ccc(Sc2ncccn2)c([N+](=O)[O-])c1
active: NCI-H522 lung -50.1% | RXF 393 renal -38.6%
inactive: NCI-H226 lung 96.3% | NCI-H322M lung 97.7% | HOP-62 NSCLC 94.6% | NCI-H460 lung 95.4% | HOP-92 NSCLC 18% | A549/ATCC NSCLC 67.9% | 786-0 renal 61.3% | COLO 205 colon 21% | DU-145 prostate 11.1% | K-562 leukemia 12.7% | MALME-3M melanoma 75.8% | MDA-MB-231 breast 68.6% | SF-268 CNS 52.8% | SF-295 CNS 111% | SF-539 CNS 96.7% | UACC-257 melanoma 29.4% | M14 melanoma 62.5%

CCN(CC)CCC(CNc1ccnc2cc(Cl)ccc12)c1ccccc1 (stereo not drawn)
active: K-562 leukemia 2.5% | MALME-3M melanoma -47.1% | RXF 393 renal -21% | SF-295 CNS -21.4% | SF-539 CNS -15.2% | UACC-257 melanoma -78.2% | M14 melanoma -83.9%
inactive: NCI-H226 lung 63% | NCI-H322M lung 93.7% | HOP-62 NSCLC 78.4% | NCI-H460 lung 67.7% | NCI-H522 lung 18% | A549/ATCC NSCLC 70.4% | 786-0 renal 69.8% | DU-145 prostate 89.4% | MDA-MB-231 breast 43% | SF-268 CNS 78.3%

COc1ccc(/C=C2/C(=O)NC(SCC(=O)N3CCN(c4cc5c(cc4F)c(=O)c(C(=O)O)cn5C4CC4)CC3)=NC2N)cc1OC (stereo not drawn)
inactive: NCI-H226 lung 98.5% | NCI-H322M lung 111% | HOP-62 NSCLC 110% | NCI-H460 lung 107% | HOP-92 NSCLC 101% | NCI-H522 lung 99% | A549/ATCC NSCLC 107% | 786-0 renal 102% | COLO 205 colon 113% | DU-145 prostate 104% | K-562 leukemia 107% | MALME-3M melanoma 108% | MDA-MB-231 breast 106% | RXF 393 renal 109% | SF-268 CNS 96.8% | SF-295 CNS 93.9% | SF-539 CNS 101% | UACC-257 melanoma 108% | M14 melanoma 106%

Clc1cccc(-c2cc(-c3ccc4c(c3)OCCO4)[nH]n2)c1
inactive: NCI-H226 lung 34.8% [25 µM] | NCI-H322M lung 37.2% [25 µM] | HOP-62 NSCLC 26.6% [25 µM] | HOP-92 NSCLC 55.4% [25 µM] | A549/ATCC NSCLC 41.2% [25 µM] | 786-0 renal 56.8% [25 µM] | COLO 205 colon 11.9% [25 µM] | DU-145 prostate 38.8% [25 µM] | K-562 leukemia 12% [25 µM] | MALME-3M melanoma 35.4% [25 µM] | MDA-MB-231 breast 32.4% [25 µM] | SF-268 CNS 53.2% [25 µM] | SF-295 CNS 29% [25 µM] | SF-539 CNS 33.6% [25 µM] | UACC-257 melanoma 74% [25 µM]
active: NCI-H522 lung 0.794% [25 µM] | RXF 393 renal 8.25% [25 µM]

CC(C)CSc1nc(NN)c(C#N)c(-c2ccc(F)cc2)n1
inactive: NCI-H226 lung 80.3% | NCI-H322M lung 74.9% | HOP-62 NSCLC 47.3% | NCI-H460 lung 52.1% | NCI-H522 lung 63.2% | A549/ATCC NSCLC 77.1% | 786-0 renal 85.9% | COLO 205 colon 97.1% | DU-145 prostate 66.5% | K-562 leukemia 58.8% | MALME-3M melanoma 95.5% | MDA-MB-231 breast 86.8% | RXF 393 renal 79.3% | SF-268 CNS 62.6% | SF-295 CNS 44.7% | SF-539 CNS 65.9% | UACC-257 melanoma 105% | M14 melanoma 78.9%

O=C(Nc1ccc2c(c1)OCO2)C(=O)c1c[nH]c2cc(F)ccc12
inactive: NCI-H226 lung 73% | NCI-H322M lung 65.3% | HOP-62 NSCLC 54.4% | NCI-H460 lung 41.3% | HOP-92 NSCLC 42.2% | NCI-H522 lung 61.2% | A549/ATCC NSCLC 48.9% | 786-0 renal 57.7% | COLO 205 colon 83.1% | DU-145 prostate 34.5% | K-562 leukemia 26.4% | MALME-3M melanoma 73% | MDA-MB-231 breast 25.6% | RXF 393 renal 75.4% | SF-268 CNS 47.6% | SF-295 CNS 24.2% | SF-539 CNS 56.1% | UACC-257 melanoma 64.4% | M14 melanoma 29.9%
